Test results: PubChem BioAssay (EPA / NIEHS)
Results filed as inconclusive are left out. Where a structure was tested more than once in an assay, its records may differ in their call. Active and inactive are the calls of the source. The calls were made as follows, unless noted: active = hit-call score of the fitted dose curve at least 0.9, where 1 is the maximum; inactive = score below 0.9.

Key:
[1] = read-out: Interleukin-8 (IL8), CXCL8 (gene 3576); assay: BSK_3C_IL8: BioMAP Diversity Plus: 3C Assay for Interleukin-8 (IL8) Biomarker Activity (AID 2283020); details: primary human endothelial cells (HUVEC); actives raise or lower the signal
Procedure, shortened: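 Endothelial primary cells of human umbilical vein origin are dosed with chemical; after 24 h the IL-8 biomarker is measured by ELISA, and concentration–response is fitted in both directions versus DMSO.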

[2] = read-out: Monokine induced gamma interferon (MIG), CXCL9 (gene 4283); assay: BSK_3C_MIG: BioMAP Diversity Plus: 3C Assay for Monokine induced gamma interferon (MIG) Biomarker Activity (AID 2283021); details: primary human endothelial cells (HUVEC); actives raise or lower the signal;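 as to AC50: MIG protein level measured by immunoassay in the treated endothelial cultures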
Procedure, shortened: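 Endothelial primary cells (human umbilical vein) are dosed with test chemical in the 3C system. MIG levels are measured by ELISA at 24 h and fitted in both directions relative to DMSO.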

[3] = molecular target: human Vitamin D Receptor (VDR), VDR (gene 7421) (UniProt P11473); assay: ATG_VDR_TRANS: Attagene TRANS-FACTORIAL HepG2 Assay for human Vitamin D Receptor (VDR) (AID 2283022; active = hit-call score of the fitted dose curve at least 0.9, where 1 is the maximum)
Procedure, shortened: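 Transactivation by an exogenous VDR-Gal4 chimera in transiently transfected HepG2 cells was measured as reporter transcript level 24 hours after chemical treatment. RT-PCR products were analysed by capillary electrophoresis and fitted in the positive direction relative to DMSO.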

[4] = BSK_3C_SRB: Viability Assessment in the BioMAP Diversity Plus: 3C Assay (AID 2283023); details: primary human endothelial cells (HUVEC);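 also: fitted both ways against DMSO so a hit may be signal rise or drop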
Procedure, shortened: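 Cytotoxicity readout in parallel HUVEC 3C cultures: after 24 h compound exposure, cells fixed with 10% TCA, stained with 0.1% SRB and read at 560 nm. Gain or loss relative to DMSO fitted.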

[5] = read-out: Matrix Metallopeptidase 1 (MMP1), MMP1 (gene 4312); assay: BSK_BE3C_MMP1: BioMAP Diversity Plus: BE3C Assay for Matrix Metallopeptidase 1 (MMP1) Biomarker Activity (AID 2283024); details: primary human bronchial epithelial cells; actives raise or lower the signal
Procedure, shortened: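 MMP1 signal, measured by ELISA after a 24 h chemical exposure of human primary bronchial epithelial cells, is analysed with bidirectional fitting using DMSO as negative control.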

[6] = read-out: Pselectin, SELP (gene 6403); assay: BSK_4H_Pselectin: BioMAP Diversity Plus: 4H Assay for Pselectin Biomarker Activity (AID 2283026); details: primary human endothelial cells (HUVEC); actives raise or lower the signal
Procedure, shortened: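 Endothelial primary cells (human umbilical vein) are dosed, incubated 24 h, and assayed for surface P-selectin by ELISA; responses in either direction are fitted relative to the DMSO negative control.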

[7] = BSK_4H_SRB: Viability Assessment in the BioMAP Diversity Plus: 4H Assay (AID 2283027); details: primary human endothelial cells (HUVEC);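 also: cells exposed to compound for 24 h before staining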;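 as to AC50: curves fitted both ways versus DMSO so AC50 may be loss or gain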
Procedure, shortened: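 Cytotoxicity readout: sulforhodamine B (0.1%) staining of total protein after 10% TCA fixation, measured at 560 nm in human umbilical vein endothelium at 24 h. DMSO set the baseline; fitting was bidirectional.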

[8] = BSK_BE3C_SRB: Viability Assessment in the BioMAP Diversity Plus: BE3C Assay (AID 2283028); details: primary human bronchial epithelial cells;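 as to AC50: fitted both ways so AC50 may mark signal gain or loss versus DMSO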
Procedure, shortened: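 Cytotoxicity read-out: SRB (0.1%) staining of TCA-fixed (10%) human lung bronchial epithelial cells, absorbance 560 nm, 24 h post-dosing. Curves fitted both directions relative to DMSO.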

[9] = read-out: Thrombomodulin, THBD (gene 7056); assay: BSK_3C_Thrombomodulin: BioMAP Diversity Plus: 3C Assay for Thrombomodulin Biomarker Activity (AID 2283029); details: primary human endothelial cells (HUVEC); actives raise or lower the signal
Procedure, shortened: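 Endothelial cells from umbilical vein are dosed with test chemical and incubated 24 h. Thrombomodulin is then quantified by ELISA, with DMSO serving as negative control and activity baseline.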

[10] = read-out: Urokinase-type plasminogen activator receptor (uPAR), PLAUR (gene 5329); assay: BSK_4H_uPAR: BioMAP Diversity Plus: 4H Assay for Urokinase-type plasminogen activator receptor (uPAR) Biomarker Activity (AID 2283030); details: primary human endothelial cells (HUVEC); actives raise or lower the signal
Procedure, shortened: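 uPAR level read by ELISA on HUVEC cultures (BioMAP 4H) 24 h post-dosing, analyzed for gain or loss relative to DMSO. Parallel SRB staining assessed overt cytotoxicity.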

[11] = read-out: Vascular endothelial growth factor receptor 2 (Homo sapiens) (UniProt P35968); assay: BSK_4H_VEGFRII: BioMAP Diversity Plus: 4H Assay for Vascular endothelial growth factor receptor 2 (VEGFR2) Biomarker Activity (AID 2283031); details: primary human endothelial cells (HUVEC); actives raise or lower the signal
Procedure, shortened: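 Measured by ELISA after 24 h of compound treatment: VEGFR2 on primary human umbilical vein endothelial cells, fitted in both directions relative to DMSO. Parallel cultures received SRB staining (560 nm) for overt cytotoxicity.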

[12] = read-out: Human Leukocyte Antigen - DR isotype (HLADR), HLA-DRA (gene 3122); assay: BSK_BE3C_HLADR: BioMAP Diversity Plus: BE3C Assay for Human Leukocyte Antigen - DR isotype (HLADR) Biomarker Activity (AID 2283032); details: primary human bronchial epithelial cells; actives raise or lower the signal
Procedure, shortened: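 Chemicals are dosed onto BE3C bronchial epithelial cultures of human origin and left 24 h. HLA-DR is then measured by ELISA, and the endpoint is fitted in both directions using DMSO as the activity baseline.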

[13] = read-out: Vascular cell adhesion molecule 1 (VCAM1), VCAM1 (gene 7412); assay: BSK_4H_VCAM1: BioMAP Diversity Plus: 4H Assay for Vascular cell adhesion molecule 1 (VCAM1) Biomarker Activity (AID 2283033); details: primary human endothelial cells (HUVEC); actives raise or lower the signal
Procedure, shortened: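 Chemicals are added to primary human umbilical vein endothelial cells. After 24 h, VCAM-1 levels are measured by ELISA. Values come from bidirectional fitting referenced to DMSO.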

[14] = read-out: Interferon-gamma inducible Protein 10 (IP10), CXCL10 (gene 3627); assay: BSK_BE3C_IP10: BioMAP Diversity Plus: BE3C Assay for Interferon-gamma inducible Protein 10 (IP10) Biomarker Activity (AID 2283034); details: primary human bronchial epithelial cells; actives raise or lower the signal
Procedure, shortened: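 IP-10 quantified by ELISA serves as the endpoint. Cells: primary human bronchial epithelium, read 24 h after compound addition. Activity is derived by bidirectional fitting with DMSO as negative control.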

[15] = read-out: Monokine induced gamma interferon (MIG), CXCL9 (gene 4283); assay: BSK_BE3C_MIG: BioMAP Diversity Plus: BE3C Assay for Monokine induced gamma interferon (MIG) Biomarker Activity (AID 2283035); details: primary human bronchial epithelial cells; actives raise or lower the signal
Procedure, shortened: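 hu bronchial epithelial 1° cells, 24 h cpd; MIG by ELISA; bidirectional fit, DMSO = baseline.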

[16] = read-out: Plasminogen activator inhibitor-1 (PAI1), SERPINE1 (gene 5054); assay: BSK_BE3C_PAI1: BioMAP Diversity Plus: BE3C Assay for Plasminogen activator inhibitor-1 (PAI1) Biomarker Activity (AID 2283037); details: primary human bronchial epithelial cells; actives raise or lower the signal
Procedure, shortened: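 Values derive from bidirectional fitting against DMSO baseline of PAI-1 levels, measured by ELISA in human bronchial epithelial cells 24 h after compound addition.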

[17] = read-out: urokinase plasminogen activator (uPA), PLAU (gene 5328); assay: BSK_BE3C_uPA: BioMAP Diversity Plus: BE3C Assay for urokinase plasminogen activator (uPA) Biomarker Activity (AID 2283038); details: primary human bronchial epithelial cells; actives raise or lower the signal
Procedure, shortened: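 ELISA for uPA on human primary bronchial epithelial cultures 24 h post-treatment, gain or loss against DMSO. Parallel SRB staining (0.1% after 10% TCA fixation, 560 nm) assessed overt cytotoxicity.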

[18] = read-out: Urokinase-type plasminogen activator receptor (uPAR), PLAUR (gene 5329); assay: BSK_BE3C_uPAR: BioMAP Diversity Plus: BE3C Assay for Urokinase-type plasminogen activator receptor (uPAR) Biomarker Activity (AID 2283039); details: primary human bronchial epithelial cells; actives raise or lower the signal;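 also: uPAR protein level measured by ELISA on the cells; cells exposed to compound for one day before measurement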
Procedure, shortened: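 Steps: dose human primary bronchial epithelial cells, incubate 24 h, measure uPAR by ELISA, then fit gain- or loss-of-signal response bidirectionally relative to DMSO.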

[19] = read-out: Interleukin-6 (IL6), IL6 (gene 3569); assay: BSK_CASM3C_IL6: BioMAP Diversity Plus: CASM3C Assay for Interleukin-6 (IL6) Biomarker Activity for (AID 2283040); details: primary human coronary artery smooth muscle cells; actives raise or lower the signal
[20] = read-out: Transforming growth factor beta 1 (TGFb1), TGFB1 (gene 7040); assay: BSK_BE3C_TGFb1: BioMAP Diversity Plus: BE3C Assay for Transforming growth factor beta 1 (TGFb1) Biomarker Activity (AID 2283036); details: primary human bronchial epithelial cells; actives raise or lower the signal
Procedure, shortened: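 Bronchial epithelial primary cells are treated with test chemical, then TGF-b1 is quantified by ELISA after 24 hours. Values derive from bidirectional fitting against DMSO, with cytotoxicity checked by SRB staining in parallel cultures.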

Measured: AC50

human Vitamin D Receptor (VDR), VDR (gene 7421), sequence (P11473 whole entry, looked up, the tested form may be a part): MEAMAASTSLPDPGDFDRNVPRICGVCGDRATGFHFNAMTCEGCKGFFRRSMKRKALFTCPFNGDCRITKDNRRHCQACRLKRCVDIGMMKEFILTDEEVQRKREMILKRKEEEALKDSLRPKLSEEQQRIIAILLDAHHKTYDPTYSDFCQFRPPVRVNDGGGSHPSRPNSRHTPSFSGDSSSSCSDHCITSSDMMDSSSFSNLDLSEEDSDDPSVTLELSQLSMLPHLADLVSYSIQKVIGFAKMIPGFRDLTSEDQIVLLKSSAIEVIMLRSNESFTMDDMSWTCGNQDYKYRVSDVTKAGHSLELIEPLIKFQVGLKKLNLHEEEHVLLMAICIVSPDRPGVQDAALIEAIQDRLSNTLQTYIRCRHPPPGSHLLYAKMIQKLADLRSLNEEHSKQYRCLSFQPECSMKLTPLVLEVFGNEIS

CO[Si](C)(CCC(F)(F)C(F)(F)C(F)(F)C(F)(F)C(F)(F)C(F)(F)F)OC
not listed: [20]
inactive: all other assays above

O=C(O)C(F)(F)C(F)(F)C(F)(F)OC(F)(F)F
inactive: [1] | [2] | [3] | [4] | [5] | [6] | [7] | [8] | [9] | [10] | [11] | [12] | [13] | [14] | [15] | [17] | [19]
active: [5] 37.3 µM | [9] 5.95 µM

OCC(F)(F)C(F)(F)C(F)(F)C(F)(F)C(F)(F)C(F)(F)CO
not listed: [18] | [20]
inactive: all other assays above

NC(=O)C(F)(F)C(F)(F)C(F)(F)F
active: [9] 5.95 µM
inactive: [1] | [2] | [3] | [4] | [5] | [6] | [7] | [8] | [9] | [10] | [11] | [12] | [13] | [14] | [15] | [17] | [19]

Cc1cc(O)c(C(C)(C)C)cc1C(C)(C)C
inactive: [3] | [11]
active: [1] 2.73 µM | [2] 11.5 µM | [4] 3.99 µM | [5] 9.45 µM | [6] 5.32 µM | [7] 4.77 µM | [8] 5.9 µM | [9] 4.96 µM | [10] 3.28 µM | [12] 5.31 µM | [13] 4.86 µM | [14] 6.09 µM | [15] 11 µM | [20] 5.2 µM | [16] 5.28 µM | [17] 5.51 µM | [19] 5.61 µM

FC(F)(F)C(F)(F)C(F)(F)CC1CO1 (configuration not stated)
inactive: [1] | [2] | [3] | [4] | [5] | [6] | [7] | [8] | [9] | [10] | [11] | [12] | [13] | [14] | [15] | [17] | [18] | [19]
active: [5] 26.3 µM
